# The campaign covered roughly 370,000 compounds. About 520 (0.14%) were called active. Cut-off read from the data, not from the text of the source: active = activation above about 40%; inactive = the rest. Only a selection was taken, and actives are over-represented in it overall.
# Molecular target: Atrial natriuretic peptide receptor 1 (Homo sapiens) (UniProt P16066)
# Experiment: GC-A stimulated cGMP production enhancers – HEK293 GC-A cells, cGMP TR-FRET, EC30 ANP, primary screen (AID 1671463)
# Settings: at 10 µM, hits give high values, 0% at EC30 ANP, 100% saturating ANP
# Atrial natriuretic peptide receptor 1 (Homo sapiens), sequence (P16066 whole entry, looked up): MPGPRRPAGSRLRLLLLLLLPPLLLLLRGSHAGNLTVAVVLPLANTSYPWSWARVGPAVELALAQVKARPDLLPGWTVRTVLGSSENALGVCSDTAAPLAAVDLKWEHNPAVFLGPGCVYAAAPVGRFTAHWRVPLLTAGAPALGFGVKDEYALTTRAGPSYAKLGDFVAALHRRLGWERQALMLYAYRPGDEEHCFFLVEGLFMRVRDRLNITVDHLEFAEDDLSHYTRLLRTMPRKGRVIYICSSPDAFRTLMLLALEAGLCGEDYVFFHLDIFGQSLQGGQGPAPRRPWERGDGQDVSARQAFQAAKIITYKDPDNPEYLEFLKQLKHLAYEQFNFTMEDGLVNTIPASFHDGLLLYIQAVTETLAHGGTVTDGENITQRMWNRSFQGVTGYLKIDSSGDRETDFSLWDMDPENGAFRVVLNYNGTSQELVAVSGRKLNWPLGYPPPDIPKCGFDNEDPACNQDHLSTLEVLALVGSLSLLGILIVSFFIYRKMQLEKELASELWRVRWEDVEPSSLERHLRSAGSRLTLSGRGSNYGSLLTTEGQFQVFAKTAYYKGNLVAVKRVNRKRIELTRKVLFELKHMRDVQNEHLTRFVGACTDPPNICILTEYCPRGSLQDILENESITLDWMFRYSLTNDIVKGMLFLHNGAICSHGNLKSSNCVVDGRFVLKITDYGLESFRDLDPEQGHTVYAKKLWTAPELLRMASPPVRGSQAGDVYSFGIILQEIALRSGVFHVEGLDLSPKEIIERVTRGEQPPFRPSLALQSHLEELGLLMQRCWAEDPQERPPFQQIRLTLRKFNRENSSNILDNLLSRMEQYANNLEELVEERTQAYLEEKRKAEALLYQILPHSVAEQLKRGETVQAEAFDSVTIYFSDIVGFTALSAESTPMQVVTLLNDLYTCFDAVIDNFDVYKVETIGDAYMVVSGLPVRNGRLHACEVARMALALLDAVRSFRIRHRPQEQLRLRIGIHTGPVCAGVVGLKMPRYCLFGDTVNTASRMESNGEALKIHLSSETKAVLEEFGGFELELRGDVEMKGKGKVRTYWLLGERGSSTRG
row,Compound,activation
1,CCc1c(C)[nH]c(=S)c(C#N)c1C,2.4% (inactive)
2,CSCC[C@H](NC(=O)NC1CCCC1)C(=O)O,0.42% (inactive)
3,CCc1nc2c(OCc3cccc(OC)c3)cccn2c1N(C)C(=O)C(C)C,-2.25% (inactive)
4,CCOc1c(Br)cc(/C=C2\C(=O)N(CCC#N)N=C2C)cc1OC,40.1% (active)
5,C[C@H](NS(=O)(=O)c1ccc(Cl)cc1)C(=O)OCC(=O)N1CCOCC1,7.01% (inactive)
6,Cc1nc(-c2ccc(Cl)cc2)sc1C1(C)CC(c2ccc(Br)cc2)=NO1 (stereo unspecified),-0.28% (inactive)
7,[O-][n+]1c2c(nn1-c1ccc(Cl)c(Cl)c1)-c1nonc1CC2,9.72% (inactive)
8,COCCN(Cc1ccccc1)C(=O)Cc1ccc(S(=O)(=O)N2CCOCC2)s1,-2.49% (inactive)
9,COC(=O)c1ccc(C2C3=C(Nc4nnnn42)c2ccccc2OC3)cc1 (stereo unspecified),1.48% (inactive)
10,CCCc1cc(=O)[nH]c(SCC(=O)c2c(N)n(CC(C)C)c(=O)n(C)c2=O)n1,-6.69% (inactive)
11,CCC(=O)N1CCC(C)(C(=O)Nc2cc(OC)c(OC)c(OC)c2)C1 (stereo unspecified),0.68% (inactive)
12,CCc1c(C)sc(NC(=O)OC)c1C(=O)N1CCOCC1,0.05% (inactive)
13,COC(=O)c1cn(C)c2ccc(S(=O)(=O)N3CC(C)CC(C)C3)cc2c1=O (stereo unspecified),-6.76% (inactive)
14,COc1cc(F)c(C2=CC(=O)CC(C)(C)C2)cc1F,0.01% (inactive)
15,CC[n+]1cc(C)ccc1/C=C/c1ccc(N(C)C)cc1,-28.2% (inactive)
16,COc1ccccc1C(=O)N(C1=NC(C)CS1)c1ccc(Cl)cc1 (stereo unspecified),-15.5% (inactive)
17,COc1ccc2occ(C(=O)c3ccc(N=C(C)N(C)C)cc3)c2c1,-4.34% (inactive)
18,NC(N)=NCCCc1cn(CC(=O)N2CCNCC2)nn1,-2.97% (inactive)
19,Cc1nc(-c2nnc(SCC(=O)Nc3cc(C(F)(F)F)cc(C(F)(F)F)c3)n2C)cs1,1.31% (inactive)
20,O=C1/C(=C\c2ccc([N+](=O)[O-])cc2)CS(=O)(=O)C/C1=C/c1ccc([N+](=O)[O-])cc1,43.4% (active)
21,COC(=O)c1c(NC(=O)COc2ccc(Cl)cc2Cl)sc2c1CC(C)(C)NC2(C)C,6% (inactive)

# Reference: PubChem BioAssay AID1671463 (Sanford-Burnham Center for Chemical Genomics, 2021)
